In the library only some 1.9% were active in any assay of this set; here they are far more common.
FPR ligand = human FPR ligands by binding competition, primary screen, cell-based, FPRL1 counter-screen, flow cytometry; fMet-Leu-Phe receptor (Homo sapiens), P21462; inhibition, % (no concentration beside the values); 24,000 tested, 0.74% active; FPR-expressing cells, fluorescent ligand binding; AID 440, 2006;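 note: 0% = buffer wells and 100% = receptor blocker peptide wells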
Target sequence (P21462 whole entry, looked up): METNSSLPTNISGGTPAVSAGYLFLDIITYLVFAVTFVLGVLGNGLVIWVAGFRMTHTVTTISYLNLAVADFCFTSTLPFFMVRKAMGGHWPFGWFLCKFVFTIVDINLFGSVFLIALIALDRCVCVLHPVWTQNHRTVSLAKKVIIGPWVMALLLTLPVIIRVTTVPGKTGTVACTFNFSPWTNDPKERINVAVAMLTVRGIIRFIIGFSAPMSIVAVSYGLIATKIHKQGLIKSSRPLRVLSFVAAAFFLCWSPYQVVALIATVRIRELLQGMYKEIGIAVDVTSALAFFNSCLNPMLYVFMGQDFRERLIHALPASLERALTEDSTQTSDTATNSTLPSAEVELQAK
VLA-4 antagonist = inhibitors of LDV-FITC binding to Mn2+-activated VLA-4, primary screen, Jurkat cells. LDV-FITC binding with Mn2+, flow cytometry; 100% = Mn2+-driven binding gain fully reversed. inhibition, % at 10 µM (by protocol). 24,000 tested, 0.2% active;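 active = inhibition above 50%; inconclusive = compound itself fluorescent, judged against control cell fluorescence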;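 note: 0% = Mn2+ stimulated cells lacking compound and 100% = ligand binding without Mn2+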
26S disassembly = inhibitors of ATP-driven 26S proteasome dissociation, primary screen, biochemical, bead-based flow cytometry, GFP-tagged proteasome. 24,000 tested, 0.2% active. anti-FLAG beads, GFP-proteasome disassembly. inhibition of disassembly, % (concentration not given with the values);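 active = inhibition of disassembly above about 33%, limit read from the data; inconclusive = likely self-fluorescent, control bead median signal at least 40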;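 note: plate controls were ATP control with full disassembly for no effect and ATP-gamma-S intact proteasomes for full effect; higher percent means more bead fluorescence retained so stronger block of disassembly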
VLA-4 allo ag = enhancers of LDV-FITC binding to VLA-4 integrin, primary screen, Jurkat cells, flow cytometry. Integrin alpha-4 (Homo sapiens), P13612. activation, % at 10 µM (by protocol). 24,000 tested, under 10 active;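 active = fluorescent ligand binding to cells raised by more than 40% of the manganese-induced maximum; inconclusive = compound's own fluorescence above 85% of the ligand control signal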;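 note: 0% = ligand binding without compound and 100% = manganese-stimulated maximal binding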
Jurkat autofluor = compound autofluorescence on Jurkat cells, primary screen, artefact control for VLA-4 allosteric ligand project, cell-based, flow cytometry; 24,000 tested, 0.61% active; AID 576, 2007; stronger effect = higher value; 1 = vehicle-only cell background; fluorescence ratio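 (tested at 10 µM compound in the well)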;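 active = fluorescence ratio above 2.44, which is 1 plus 3 SD of all ratios; inconclusive = signal too bright to measure linearly, ratio around 10 or more; inactive = fluorescence ratio below 2.44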;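 note: green fluorescence of cells measured with 488 nm excitation and 530 nm emission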
FPRL1 binder = human FPRL1 ligands by binding competition, primary screen, cell-based, FPR counter-screen, flow cytometry. FPRL1-expressing cells, fluorescent ligand binding inhibition. inhibition, % (no concentration beside the values). 24,000 tested, 0.3% active;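 note: 0% = buffer alone and 100% = receptor blocker peptide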
An asterisk follows results filed as active; ? = inconclusive; / = no result shown. Cut-off read from the data, not from the text of the source, unless noted: active = inhibition above about 30%; inconclusive = no clear call, values can overlap the other calls; inactive = below that.

SMILES	FPR ligand	VLA-4 antagonist	26S disassembly	VLA-4 allo ag	Jurkat autofluor	FPRL1 binder
COC(=O)c1[nH]c2c(c1C)C(=O)CC(c1ccc(C)cc1)C2 (centres undefined)	7.0	-10.0	0.5	-6.0	1.09	-7.5
O=C(Cc1ccc(-n2cccc2)cc1)N1CCc2ccccc21	-1.3	?	21.2	?	4.92*	2.8
CNc1nn(-c2cccc(Cl)c2)nc1N	-8.6	?	?	?	8.09*	90.3*
CCOC(=O)c1c(C)[nH]c(C(=O)CSc2nc3ccccc3o2)c1C	8.6	-5.0	0.6	1.5	1.02	-1.3
CN(CC(=O)NCc1ccc(F)cc1)S(=O)(=O)c1cccc2nsnc12	2.5	-18.0	0.9	5.0	1	-8.9
COC(=O)c1[nH]c(C)c(/C(O)=C2\C(=O)C(=O)N(CCN3CCOCC3)C2c2cccs2)c1C (centres undefined)	54.2*	-18.0	1.4	-4.0	1.05	0.9
COc1ccccc1Oc1c(C)oc2c(CN3CCN(CCO)CC3)c(O)ccc2c1=O	-5.7	/	/	/	/	0.7
CCCCOc1ccc(-c2nnn(CC(=O)NCc3ccco3)n2)cc1	-8.1	-10.0	-0.2	3.5	1.05	-3.2
O=c1[nH]c(Nc2ccccc2)cc2ccccc12	-5.4	?	13.3	?	2.86*	10.4
O=C(Nc1ccccc1)C1=C(O)CC(c2ccoc2)CC1=Nc1ccccc1 (centres undefined)	-1.1	?	3.8	?	1.85	-6.9
COC(=O)C1=C(C)N=c2s/c(=C/c3cccs3)c(=O)n2C1c1cccs1 (centres undefined)	-1.3	18.0	109.8*	-6.0	0.96	0.4
CCOc1ccccc1C(=O)N(CN1CCCC1=O)c1ccc(C)c(Cl)c1	-7.2	13.0	-2.4	-6.0	1.05	1.3
COc1ccc(-c2c(C)oc3c(CN4CCN(CCO)CC4)c(O)ccc3c2=O)cc1OC	30.9*	/	/	/	/	27.5
N#Cc1c(N)n(CCNC(=O)c2cccs2)c2nc3ccccc3nc12	-24.7	?	14.7	?	5.34*	-21.5
CCN(CCNC(=O)C1CC(=O)N(CCc2ccccc2)C1)c1ccccc1 (centres undefined)	-3.1	5.0	0.6	0.0	1.04	1.0
C=CCn1c(/N=C/c2ccc(N(C)C)cc2)nc2ccccc21	?	?	-0.3	?	4.76*	?
COC(=O)c1ccc2c(c1)N(Cc1nc(-c3ccc(Cl)cc3)oc1C)C(=O)C1CCCN21 (centres undefined)	0.5	15.0	137.8*	6.0	1.09	-5.0
COc1ccc(CCNc2oc(COc3ccccc3F)nc2C#N)cc1	4.9	18.0	48.5*	2.0	1.18	-4.9
COc1ccc(-c2nnc(Nc3nc4c(OC)cccc4s3)o2)cc1	51.6*	65.5*	-0.8	1.0	1.1	2.6
O=C(Nc1ccccc1)C1=C(O)CC(c2ccco2)CC1=Nc1ccccc1 (centres undefined)	-2.3	9.0	47.4*	-7.0	1.45	-2.3
O=C(Cn1cc2c(n1)CCCCC2)N1CCc2ccccc21	-5.7	-11.0	-0.8	0.0	1.03	-3.6
COc1ccccc1-c1c(C)oc2c(CN3CCN(CCO)CC3)c(O)ccc2c1=O	-6.6	/	/	/	/	0.6
CC1(C)Cc2c(c(N3CCOCC3)nc3sc(C#N)c(N)c23)CS1	-7.3	-8.0	-0.6	7.0	1.1	-0.4
CCCOC(=O)C1[C@H]2C(=O)N(CCCOC)C[C@]23C=C[C@H]1O3 (some centres undefined)	13.7	11.0	-1.5	-5.5	1.04	7.5
O=C1C(CCS(=O)c2ccccc2)C(=O)N(c2ccccc2)N1c1ccccc1 (centres undefined)	34.0*	57.7*	0.1	-42.0	0.98	-6.6
O=C(c1ccc2nc(N3CCOCC3)sc2c1)N1CCC2(CC1)OCCO2	-6.3	-18.0	-1.6	10.0	1.02	10.9

Compound activity deposited in PubChem BioAssay by NMMLSC.
